# Values without a mark were called inactive. Records with an inconclusive call do not appear. A call without a number means that no potency is given here. Activity calls are given as the source filed them. Unless noted, the call rests on the fitted dose curve; in most records, active means well fitted curve in the direction sought with a large enough effect; inconclusive means small, poorly fitted or top-dose-only effect, or another doubt; inactive means no such curve, though single readings can be large; an effect the other way counts as inactive or inconclusive. Non-standard residues stand in square brackets, D forms with d. Residues, ends and D or L forms follow the SMILES beside them. *: point of attachment. Sta = CC(C)C[C@H](N)[C@@H](O)CC(=O)O; Isovaleryl = CC(C)CC(=O)*
# Experiments:
# [1] = NCATS anti-infectives library activity on HEK293 viability as a counter-qHTS vs the C. elegans viability qHTS (AID 1745854);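 further: HEK293 cells exposed to compounds for 24 hr before the viability read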
# Outline: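 HEK293 cells (1,500/well) exposed 24 hr at 37C to 1:5 titrations, up to 41.7 uM final; counter-screen to a C. elegans viability qHTS. Viability by CellTiter-Glo luminescence after 10 min at room temperature; digitonin as control.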
# [2] = biological target: Metallo-beta-lactamase type 2 (Klebsiella pneumoniae) (UniProt C7C422); assay: qHTS to identify inhibitors of the New Delhi Metallo-beta-lactamase (NDM): assay validation screen against the NCATS LOPAC Collection (AID 1794843); further: series mostly up to about 38 µM
# Outline: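 Absorbance at 485 nm from nitrocefin turnover (50 uM solution added), read at plateau, gives the read-out. Compounds in DMSO were incubated first with 2 nM final NDM-1 in pH 7.0 HEPES buffer containing 1 uM ZnSO4 and 0.01% Tween20.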
# [3] = biological target: Glutathione peroxidase 1 (Homo sapiens) (UniProt P07203); assay: Primary qHTS Assay for Inhibitors of Recombinant Selenoprotein Glutathione Peroxidase 1 (GPX1) (AID 1845191); further: nearly all actives have a fitted effect of over 65% in size; further: potency means the concentration at half of the fitted maximal effect
# Outline: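 GR-coupled assay: compounds preincubated 30 min at room temperature with GPX1, then reaction started with CHP; final 10 nM GPX1, 1 mM GSH, 0.5 mM CHP, 0.5 mM NADPH, 100 nM GR, 0.01% BSA, pH 7.5 Tris buffer. NADPH fluorescence (340/450 nm) read at 0 and 15 min.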
# [4] = biological target: Phospholipid hydroperoxide glutathione peroxidase GPX4 (Homo sapiens) (UniProt P36969); assay: Primary qHTS Assay for Inhibitors of Recombinant Selenoprotein Glutathione Peroxidase 4 (GPX4) (AID 1845192); further: nearly all actives have a fitted effect of over 65% in size
# Outline: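 GR-coupled assay: recombinant GPX4 preincubated 30 min with compound at room temperature; final 200 nM GPX4, 1 mM GSH, 0.5 mM cumene hydroperoxide, 0.5 mM NADPH, 100 nM GR, 0.01% BSA, pH 7.5 Tris. NADPH fluorescence (340/450 nm) read at 0 and 15 min.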
# [5] = biological target: Luciferin 4-monooxygenase (Photinus pyralis) (UniProt P08659); assay: Primary firefly luciferase (FLuc) qHTS assay for identification of artifact compounds. (AID 1845220); further: nearly all actives have a fitted effect of over 60% in size
# Outline: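 Enzymatic FLuc inhibition assay: compounds pre-exposed to luciferin/ATP (10 uM each) for 15 min, then purified P. pyralis enzyme at 10 nM added. Read-out: luminescence at 5 min.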
# [6] = system: Nanoluciferase (engineered Oplophorus gracilirostris luciferase); assay: Primary Nanoluciferase (NLuc) qHTS assay for identification of artifact compounds. (AID 1845222);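 further: NLuc secreted into diluted conditioned medium of S16 cells; series mostly up to about 54 µM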
# Outline: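 S16 cell supernatant NLuc, 1:55; cpds qHTS; 15 min RT dark; Nano-Glo substrate 1:100, 5 min; luminescence; Hill fit of % inhibition.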
# [7] = Primary redox qHTS assay for identification of artifact compounds. (AID 1845223)
# Outline: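 Amplex Red (25 uM) and HRP (250 mU/mL) in HBSS, with compounds for 15 min, then 250 uM DTT for 30 min, room temperature, dark. Fluorescence 525/598 nm read; normalized to DMSO and 10 uM DA3003; Hill fit.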
# [8] = Quantitative High-Throughput drug screen in 47 multiple myeloma cell lines against the NCATS MIPE library collection: FR4_PLB cell viability assay (AID 1918924; further: nearly all actives have a fitted effect of over 35% in size; further: potency means the concentration at half of the fitted maximal effect)
# Outline: (§1)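 Myeloma cell lines, 500 cells per well, exposed to MIPE 4.0 library compounds for 48 h at 37C, 5% CO2. Viability from ATP by CellTiter-Glo luminescence; normalised to DMSO (100%) and media-only (0%) wells.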
# [9] = Quantitative High-Throughput drug screen in 47 multiple myeloma cell lines against the NCATS MIPE library collection: EJM_DSMZ cell viability assay (AID 1918926; further: nearly all actives have a fitted effect of over 30% in size; further: potency means the concentration at half of the fitted maximal effect)
# Outline: (§2)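 Inhibition of cell viability is measured here. Each line was plated at 500 cells per well, treated with MIPE 4.0 drugs, kept 48 hours at 37C, then assayed for ATP content by CellTiter-Glo luminescence.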
# [10] = Quantitative High-Throughput drug screen in 47 multiple myeloma cell lines against the NCATS MIPE library collection: AMO1_DSMZ cell viability assay (AID 1918927; further: nearly all actives have a fitted effect of over 30% in size; further: potency means the concentration at half of the fitted maximal effect)
# Outline: as §2
# [11] = Quantitative High-Throughput drug screen in 47 multiple myeloma cell lines against the NCATS MIPE library collection: ARP1_JJKsccF8 cell viability assay (AID 1918928; further: nearly all actives have a fitted effect of over 40% in size; further: potency means the concentration at half of the fitted maximal effect)
# Outline: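 ATP readout (CellTiter-Glo), 48 h drug incubation, 37 °C/5% CO2, 500 cells per well; normalisation to DMSO (100%) and media-only (0%) controls.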
# [12] = Quantitative High-Throughput drug screen in 47 multiple myeloma cell lines against the NCATS MIPE library collection: ARD_JJKsccE7 cell viability assay (AID 1918929; further: potency means the concentration at half of the fitted maximal effect)
# Outline: as §2
# [13] = Quantitative High-Throughput drug screen in 47 multiple myeloma cell lines against the NCATS MIPE library collection: Karpas620_DSMZ cell viability assay (AID 1918959); further: nearly all actives have a fitted effect of over 30% in size; further: potency means the concentration at half of the fitted maximal effect
# Outline: as §1
# [14] = NCATS anti-infectives library activity on the primary C. elegans qHTS viability assay (AID 1745855; calls by dose curve; further: potency means the concentration at half of the fitted maximal effect)
# Outline: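 Viability read-out is GFP fluorescence of PE254-GFP-FLuc C. elegans, measured by laser cytometry (488 nm) at day 0, 3 and 7. Ten L1 worms per well were incubated 7 days at 21 °C with compounds and bacterial capsules in S medium.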
# [15] = Quantitative High-Throughput drug screen in 47 multiple myeloma cell lines against the NCATS MIPE library collection: Delta47_JCRB cell viability assay (AID 1918925; further: nearly all actives have a fitted effect of over 45% in size; further: potency means the concentration at half of the fitted maximal effect)
# Outline: as §2
# Metallo-beta-lactamase type 2 (Klebsiella pneumoniae), sequence (C7C422 whole entry, looked up): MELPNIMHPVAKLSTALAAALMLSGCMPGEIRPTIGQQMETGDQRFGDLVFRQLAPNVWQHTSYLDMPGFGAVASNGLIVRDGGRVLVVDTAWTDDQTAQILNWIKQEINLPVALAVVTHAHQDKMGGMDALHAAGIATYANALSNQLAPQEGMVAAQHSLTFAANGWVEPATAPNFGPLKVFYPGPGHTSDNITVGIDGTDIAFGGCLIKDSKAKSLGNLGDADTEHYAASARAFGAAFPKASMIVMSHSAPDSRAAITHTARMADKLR
# Glutathione peroxidase 1 (Homo sapiens), sequence (P07203 whole entry, looked up): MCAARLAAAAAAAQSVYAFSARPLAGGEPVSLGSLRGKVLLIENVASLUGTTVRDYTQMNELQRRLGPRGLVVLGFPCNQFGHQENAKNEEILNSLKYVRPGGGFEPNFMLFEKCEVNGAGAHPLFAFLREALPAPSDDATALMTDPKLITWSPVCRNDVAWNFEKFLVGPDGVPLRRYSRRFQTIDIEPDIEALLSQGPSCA
# Phospholipid hydroperoxide glutathione peroxidase GPX4 (Homo sapiens), sequence (P36969 whole entry, looked up): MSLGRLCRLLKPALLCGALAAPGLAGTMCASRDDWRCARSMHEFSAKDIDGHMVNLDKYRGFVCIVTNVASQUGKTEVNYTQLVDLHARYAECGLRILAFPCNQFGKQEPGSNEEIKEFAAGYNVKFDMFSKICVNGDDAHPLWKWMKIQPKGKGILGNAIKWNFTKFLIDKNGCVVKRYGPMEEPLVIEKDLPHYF
Compound,outcome [1],outcome [2],Potency [3],Potency [4],Potency [5],outcome [6],outcome [7],Potency [8],Potency [9],Potency [10],Potency [11],Potency [12],Potency [13],Potency [14],Potency [15],"activity change, negative = cytotoxicity [1]"
CC(=O)NC[C@H]1CN(c2ccc(N3CCOCC3)c(F)c2)C(=O)O1,inactive,inactive,inactive,inactive,inactive,inactive,inactive,inactive,inactive,inactive,18.7 µM (active),inactive,inactive,,,
O=c1oc2cc(O)ccc2s1,inactive,,,inactive,,,,inactive,inactive,23.5 µM (active),,,,,,
CC(C)C[C@H](NC(=O)[C@H](Cc1ccccc1)NC(=O)c1cnccn1)B(O)O,,,inactive,inactive,inactive,inactive,inactive,0.0093 µM (active),0.0166 µM (active),,0.0083 µM (active),,,2.3 µM (active),,
O=c1ccc2ccc(O)c(O)c2o1,,inactive,inactive,inactive,,,,inactive,,,,inactive,23.5 µM (active),,6.62 µM (active),
N=C(N)c1ccc2cc(OC(=O)c3ccc(N=C(N)N)cc3)ccc2c1,inactive,,inactive,inactive,,,,,18.7 µM (active),inactive,,inactive,inactive,inactive,,
O=C1c2c(O)cc(O)cc2OC(c2ccc(O)c(O)c2)C1O (stereo not drawn),,inactive,inactive,inactive,,,,inactive,inactive,inactive,inactive,,inactive,,inactive,
CCOC(=O)C1=C[C@@H](OC(CC)CC)[C@H](NC(C)=O)[C@@H](N)C1,inactive,,inactive,inactive,,,,inactive,inactive,inactive,inactive,inactive,inactive,inactive,inactive,
C[C@@H](c1ncncc1F)[C@](O)(Cn1cncn1)c1ccc(F)cc1F,,inactive,inactive,inactive,,,,inactive,inactive,inactive,inactive,inactive,inactive,,,
O=P(O)(O)C(O)(Cn1ccnc1)P(=O)(O)O,,,,inactive,,,,inactive,inactive,,inactive,,inactive,,,-5.55% [at 3.71 µM]
O=C1NC(=O)C(c2ccccc2[N+](=O)[O-])=C1Nc1ccc(O)c(Cl)c1,inactive,inactive,,inactive,,,,,inactive,,inactive,,inactive,,,
CC1(C)C(=O)N(CCN2CCC(C(=O)c3ccc(F)cc3)CC2)c2ccccc21,,inactive,inactive,inactive,,,,inactive,inactive,6.62 µM (active),20.9 µM (active),9.35 µM (active),3.72 µM (active),,,
N=C(N=C(N)N)N1CCOCC1,inactive,,,,,,,inactive,inactive,inactive,inactive,inactive,inactive,inactive,inactive,
Cc1cc(Cl)ccc1OCCCC(=O)NO,inactive,inactive,inactive,inactive,,,,,0.296 µM (active),,,20.9 µM (active),,,2.96 µM (active),
COc1c(O)cc2c(c1O)[C@@H]1O[C@H](CO)[C@@H](O)[C@H](O)[C@H]1OC2=O,inactive,,inactive,inactive,inactive,inactive,inactive,inactive,inactive,inactive,,,inactive,,,
Nc1nc(N)c(N=O)c(OCC2CCCCC2)n1,,inactive,inactive,inactive,,,,18.7 µM (active),10.5 µM (active),13.2 µM (active),14.8 µM (active),5.26 µM (active),13.2 µM (active),,,
CC(C)c1nc(CN(C)C(=O)N[C@H](C(=O)N[C@@H](Cc2ccccc2)C[C@H](O)[C@H](Cc2ccccc2)NC(=O)OCc2cncs2)C(C)C)cs1,inactive,,inactive,inactive,inactive,inactive,,11.8 µM (active),inactive,,,,inactive,,,
c1cnc2cc3c(cc2n1)C1CNCC3C1,,inactive,inactive,inactive,inactive,inactive,inactive,inactive,inactive,inactive,inactive,inactive,inactive,,,
CC(C)CC(=O)N[C@H](C(=O)N[C@H](C(=O)N[C@@H](CC(C)C)[C@@H](O)CC(=O)N[C@@H](C)C(=O)N[C@@H](CC(C)C)[C@@H](O)CC(=O)O)C(C)C)C(C)C (Isovaleryl-VV[Sta]A[Sta]-OH),inactive,,inactive,inactive,,,,inactive,inactive,,inactive,inactive,inactive,,,
O=C(c1ccccc1)c1ccc2n1CCC2C(=O)O (stereo not drawn),,inactive,,inactive,,,,inactive,2.35 µM (active),,,inactive,inactive,,9.35 µM (active),
CC1(C)NC(=O)N(c2ccc([N+](=O)[O-])c(C(F)(F)F)c2)C1=O,,inactive,,inactive,,,,,,inactive,,inactive,inactive,,,
Cc1cc2c(s1)Nc1ccccc1N=C2N1CCN(C)CC1,,,16.1 µM (active),inactive,inactive,inactive,inactive,inactive,inactive,inactive,inactive,,inactive,,inactive,
